About 83,000 compounds went through this panel and 20% of them were active in at least one assay; those are over-represented in the sample as a whole.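 Step 1: grow cells in 96-well plates. Step 2: add test compound at a single concentration. Step 3: incubate 48 h. Step 4: record percent growth.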 The source made the active and inactive calls. Rule for the calls: active = growth percent below 10; inactive = the rest.
Columns and labels:
Test in all cases: NCI-60 one-dose screen, 48 h (100 = growth as untreated, 0 = no growth, -100 = all killed)
Details in all cases: 10 µM unless noted
[1] = tested on: NCI-H23 lung
[2] = tested on: NCI-H226 lung
[3] = tested on: NCI-H322M lung
[4] = tested on: HOP-62 NSCLC
[5] = tested on: NCI-H460 lung
[6] = tested on: HOP-92 NSCLC
[7] = tested on: NCI-H522 lung
[8] = tested on: A549/ATCC NSCLC
[9] = tested on: 786-0 renal
[10] = tested on: COLO 205 colon

Measured: growth

O=C1NC(c2ccc(F)cc2)N=C2C(c3ccccc3)=NOC12 (stereo not given)
inactive: [1] 107% | [2] 99.9% | [3] 109% | [4] 96.5% | [5] 112% | [6] 103% | [7] 92.1% | [8] 90.7% | [9] 96.8% | [10] 116%

CCOC(=O)c1c(C)nc2c(c1N)CC(=O)N2CCc1ccccc1
active: [4] 5.73% | [5] 6.52% | [7] -6.01% | [9] 8.72%
inactive: [1] 53.2% | [2] 42.1% | [3] 59.3% | [6] 25.3% | [8] 23% | [10] 10.7%

COc1ccc(N(C)c2nc(Cl)nc3ccn(C)c23)cc1
inactive: [1] 27% | [2] 30.3% | [3] 49% | [4] 17.7% | [8] 10.7% | [9] 12.6%
active: [5] 2.4% | [6] 5.65% | [7] -36% | [10] -71.1%

N#CC(C#N)=C1NC(c2ccccc2)=C(c2ccccc2)C(c2ccccc2Cl)=C1C#N
inactive: [1] 93.5% | [2] 108% | [3] 107% | [4] 109% | [5] 111% | [6] 109% | [7] 85.5% | [8] 84% | [9] 97.6% | [10] 123%

OCCNc1nc(NCCO)nc(Nc2ccc(C3=NN(c4ccc(Cl)cc4)C(c4ccc(Cl)cc4)C3)cc2)n1 (stereo not given)
inactive: [1] 70.4% | [2] 104% | [3] 50.7% | [4] 47.2% | [5] 36.2% | [6] 81.9% | [7] 63.9% | [8] 50.9% | [9] 16.7% | [10] 65.5%

CC(C)(C)c1ccc(O)c(Cc2cc(C(C)(C)C)ccc2O)c1
inactive: [1] 94.7% | [2] 89.9% | [3] 102% | [4] 85.9% | [5] 104% | [7] 87% | [8] 92.4% | [9] 94.2% | [10] 110%
active: [6] -39.4%

NS(=O)(=O)c1ccc(-n2nc(-c3ccccc3)ccc2=O)cc1
inactive: [1] 101% | [2] 100% | [3] 115% | [4] 102% | [5] 104% | [6] 97.1% | [7] 89.9% | [8] 112% | [9] 93.8% | [10] 125%

S=C(Nc1ccc(Cl)cc1)c1ccccn1
inactive: [1] 83% | [2] 88.1% | [3] 97.2% | [4] 78.3% | [5] 101% | [6] 77.1% | [7] 73.7% | [8] 88.9% | [9] 93.2% | [10] 110%

CC(=O)Nc1ccc2c(c1)Cc1cc(F)ccc1-2
inactive: [1] 90.8% | [2] 99.2% | [3] 86.9% | [4] 84.8% | [5] 106% | [6] 93.4% | [7] 73.7% | [8] 92.5% | [9] 98% | [10] 124%

COc1cc(C2CC(c3ccc(Nc4nc(NCCO)nc(NCCO)n4)cc3)=NN2c2cc(Cl)cc(Cl)c2)cc(OC)c1OC (stereo not given)
inactive: [2] 106% | [3] 11.9% | [4] 14.4% | [6] 89.9% | [7] 25.1% | [10] 35%
active: [1] 4.73% | [5] -24.5% | [8] 0.449% | [9] -17.5%

CNS(=O)(=O)c1cccc(-c2ccc3c4c(n(C)c(=O)c3c2)-c2ccccc2C4=O)c1
inactive: [1] 43.9% | [2] 33.1% | [3] 92.8% | [4] 22.2% | [6] 61.2% | [7] 49.3% | [8] 24% | [9] 25.3% | [10] 66.5%
active: [5] 7.51%

O=[N+]([O-])c1ccc(N=Nc2c(O)c(N=Nc3cc([N+](=O)[O-])cc([N+](=O)[O-])c3O)cc(N=Nc3cc(S(=O)(=O)O)cc4cc(S(=O)(=O)O)cc(O)c34)c2O)cc1
inactive: [1] 96.4% | [2] 113% | [3] 89.3% | [4] 98.6% | [5] 105% | [6] 101% | [7] 86.6% | [8] 102% | [9] 103% | [10] 108%

O=C1Nc2ccc(Cl)cc2/C1=N/c1nc(-c2ccc(F)cc2)cs1
inactive: [1] 44% | [2] 75% | [3] 65.7% | [4] 54.1% | [5] 34.1% | [6] 34.3% | [7] 20.7% | [8] 43.6% | [9] 47.3% | [10] 31.4%

CCOC(=O)c1c(C(F)(F)F)n([O-])c2ccc(Cl)cc2[n+]1=O
active: [2] 3.03% | [3] 6.75% | [4] -65.6% | [5] -78.5% | [6] -78.2% | [7] -59.4% | [8] -39.6% | [9] -73.8% | [10] -59.2%
inactive: [1] 14.8%

CN(C)CCCn1c2c(c3cc(-c4cccc(S(N)(=O)=O)c4)ccc3c1=O)C(=O)c1ccccc1-2
inactive: [1] 57.4% | [2] 77.8% | [3] 77.3% | [4] 53.1% | [5] 14.1% | [6] 104% | [7] 44.9% | [8] 64.7% | [9] 30.6% | [10] 59.1%

O=c1[nH]nc(-c2ccc(Br)cc2)c2sc(NC(=S)Nc3ccc(Cl)cc3)nc12
inactive: [1] 84.1% | [2] 94.4% | [3] 95.3% | [4] 104% | [5] 102% | [6] 92.7% | [7] 94.1% | [8] 102% | [9] 102% | [10] 124%

CC(=O)OCC1SC(OC(C)=O)C(NC(=O)/C=C/CCl)C(OC(C)=O)C1OC(C)=O (stereo not given)
inactive: [1] 99.7% | [2] 103% | [3] 109% | [4] 117% | [5] 102% | [6] 105% | [8] 89.1% | [9] 124% | [10] 107%
active: [7] -9.03%

COc1cc(NC(=O)Nc2cnc(Nc3ccc(N4CCOCC4)cc3)nc2Oc2ccc(F)cc2)cc(OC)c1
inactive: [1] 81.2% | [2] 88% | [3] 97.2% | [4] 89.5% | [5] 54.1% | [6] 78.6% | [7] 92.5% | [8] 55.6% | [9] 38.8% | [10] 111%

CCC1=C[C@H]2CN(CCc3c([nH]c4ccccc34)[C@@](C(=O)OC)(c3cc4c(cc3OC)N(C)[C@H]3[C@@](O)(C(=O)OC)[C@H](OC(C)=O)[C@]5(CC)[C@@H]6C[C@@H]6CN6CC[C@]43[C@@H]65)C2)C1
active: [5] 5.3% | [6] -7.42% | [7] -29% | [10] -43.5%
inactive: [1] 44% | [2] 47.9% | [3] 66.1% | [4] 10.7% | [8] 17.7% | [9] 12.6%

CCCCC1=c2c([nH]c3ccc(OC)cc23)=NC2C=CC=NC12 (stereo not given)
inactive: [1] 81.4% | [2] 89.3% | [3] 86.1% | [4] 90.8% | [5] 80.7% | [6] 103% | [7] 83.8% | [8] 103% | [9] 110% | [10] 106%

CCOC(=O)C1=C(C)n2nc(CC#N)c(C#N)c2NC1c1ccc(Cl)cc1 (stereo not given)
inactive: [1] 86.3% | [2] 81.8% | [3] 91.7% | [4] 91.5% | [5] 105% | [6] 90% | [7] 95.4% | [8] 104% | [9] 106% | [10] 103%

CC(=O)Oc1c2c(nc3c1c1ccccc1n3Cc1ccccc1)-c1ccccc1C2
inactive: [1] 72% | [2] 85.9% | [3] 92.2% | [4] 79.7% | [5] 98.2% | [6] 90.5% | [7] 51% | [8] 85.7% | [9] 91.8% | [10] 97.9%

Cc1cc(Nc2nc(SCc3ccc(C(=O)Nc4ccc(F)cc4N)cc3)nn3cccc23)n[nH]1
inactive: [1] 42.8% | [2] 51.6% | [3] 52.8% | [4] 23.4% | [6] 53.6% | [8] 30.8% | [9] 44.1%
active: [5] 9.98% | [7] -14.8% | [10] -39.9%

CN1CCN(CC#CCOC(=O)CNC(=O)[C@]23CCC(C)(C)C[C@H]2C2=CC[C@@H]4[C@@]5(C)CC[C@H](O)C(C)(C)[C@@H]5CC[C@@]4(C)[C@]2(C)CC3)CC1
inactive: [1] 94.2% | [2] 93.5% | [3] 94.2% | [4] 90.4% | [5] 96.4% | [6] 88.7% | [7] 87.8% | [8] 79.2% | [9] 80.3% | [10] 85.4%

Reference: PubChem BioAssay (NCI)
